# Sampled rows, rich in hits. Any-hit rate of the full collection: about 3.5%.
# FBW7 activator: activators of human E3 ligase FBW7; Q969H0; AlphaScreen FBW7–phospho-cyclin E peptide binding, activator screen; normalized activity (activation), % at 26.1 µM; 650,000 tested, 0.13% active; AID 1259310; in the data active = normalized activity above about 1.9%;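 also: purified mutant Fbw7 with reduced substrate affinity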
# TEAD-YAP inh: TEAD-YAP interaction inhibition; HEK-TIYL cells, TEAD-Gal4/YAP UAS-luciferase luminescence; inhibition, % at 9.12 µM; 640,000 tested, 1.4% active; in the data active = inhibition above about 32%
# GPR151 activ: human GPR151 activation; PathHunter beta-arrestin GPR151 cells, luminescence; activation, % at 11.2 µM; 650,000 tested, 1% active; AID 1508602; in the data active = activation above about 4.9%
# Target sequence (Q8TDV0 whole entry, looked up): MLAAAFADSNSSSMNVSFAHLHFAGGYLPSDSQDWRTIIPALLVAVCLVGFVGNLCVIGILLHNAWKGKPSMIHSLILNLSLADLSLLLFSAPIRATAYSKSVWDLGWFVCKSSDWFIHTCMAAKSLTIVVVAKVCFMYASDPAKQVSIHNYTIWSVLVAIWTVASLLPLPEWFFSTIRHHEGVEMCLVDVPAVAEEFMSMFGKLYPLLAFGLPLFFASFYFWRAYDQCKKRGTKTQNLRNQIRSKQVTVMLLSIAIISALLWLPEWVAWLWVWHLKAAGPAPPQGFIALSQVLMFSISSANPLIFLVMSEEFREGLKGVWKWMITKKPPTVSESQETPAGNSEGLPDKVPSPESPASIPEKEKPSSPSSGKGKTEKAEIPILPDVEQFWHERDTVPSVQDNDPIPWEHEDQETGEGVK
# MITF primary: blocks human microphthalmia-associated transcription factor | O75030 | AlphaScreen MITF homodimerization, bead proximity signal | inhibition, % at 2.6 µM | 650,000 tested, 0.91% active | AID 1259374; in the data active = inhibition above about 50%
# Numbers stand for hits; 0 = inactive.
SMILES,FBW7 activator,TEAD-YAP inh,GPR151 activ,MITF primary
CCC[n+]1c(/C=C2\Sc3ccccc3N2CC)ccc2ccccc21,0,87.5,0,0
CCOc1ccc(N(C)C(=O)c2cc(S(=O)(=O)N3CCc4ccccc43)ccc2F)cc1,0,0,0,0
CC[n+]1c(/C=C2\Sc3ccccc3N2CCO)ccc2cc(C)ccc21,0,53.5,0,0
COc1ccccc1N=C1NN=C(c2ccccc2OC)CS1,0,0,0,0
O=C(/C=C/c1ccccc1Cl)Nc1cccc(O)c1,0,38,0,0
Cc1cc(C(=O)N/N=C/c2cc(N=Nc3ccccc3)ccc2O)n[nH]1,0,62,0,0
COc1ccc(-c2ccc3c(N)c(C(=O)NCc4ccco4)sc3n2)cc1,0,33.1,0,0
COc1ccc(-c2ccc(C(=O)Nc3cc(OC)c(OC)c(OC)c3)s2)cc1,0,36,0,0
CCCCN1C(=O)C(=O)c2cc(Br)ccc21,0,41,0,0
COc1cccc(/C=N/NC(=O)c2ccc(O)cc2O)c1O,0,42,0,0
CCN(CC)c1ccc(N)c(C)c1,0,0,0,80
Oc1cc(O)c2c(c1)O[C@H](c1cc(O)c(O)c(O)c1)[C@H](O)C2,0,0,0,87
Cc1cc(C)cc(C(=O)O/N=C(\N)c2ccc([N+](=O)[O-])cc2)c1,0,0,0,0
O=C(Nc1ccc2c(c1)CN(C(=O)c1ccco1)CC2)c1cccc2ccccc12,0,45,0,0
CCCCC(CC(O)COCCC)C(=O)NNC(=S)Nc1ccccc1 (configuration not stated),0,0,0,0
COCC(=O)NCC1CCC2(CCN(Cc3c(F)ccc(F)c3F)CC2)O1 (configuration not stated),0,0,0,0
CCOCCCNC(=O)/C(C#N)=C/c1c(Oc2ccccc2C)nc2c(C)cccn2c1=O,0,32,0,0
O=C(O)c1cccc(COc2ccc(CO)cc2Br)c1,0,84,0,0
COc1ccccc1Oc1nnnn1-c1ccc(C(=O)O)cc1,0,0,0,0
OCCCNc1cc(-c2ccccn2)nc(-c2ccccn2)n1,0,0,0,114.6
COc1ccc(CCNc2nnc(Sc3nnnn3-c3ccccc3)s2)cc1OC,0,54.2,0,0
COc1ccc(-c2ccc(C(=O)NCc3ccc(F)cc3)c(N(C)C(C)=O)n2)cc1,0,0,0,0
c1cc2c(cc1CN1CCN(c3nc(NC4CC4)c4ncn(C5CCCCC5)c4n3)CC1)OCO2,0,0,0,0
CC(=O)Nc1nc(-c2ccc3c(c2)CCN3S(C)(=O)=O)c(C)s1,0,52,0,0
Cc1ccc(NC(=O)c2ccc(Cl)cc2[N+](=O)[O-])nc1,0,41.4,0,0
SMILES,FBW7 activator,TEAD-YAP inh,GPR151 activ,MITF primary
CCN1CCCC1CNC(=O)c1ccc(CS(=O)(=O)c2c(Cl)cccc2Cl)o1 (configuration not stated),0,0,0,0
Oc1c(C(Nc2ccccn2)c2ccccc2F)ccc2cccnc12 (configuration not stated),0,84,0,0
O=C(O)c1ccc(CN2CCN(c3ccc([N+](=O)[O-])cc3)CC2)cc1,0,0,0,0
Cc1cc(F)c(F)cc1C(=O)N1CCN(c2cc(C)c([N+](=O)[O-])cc2F)CC1,0,0,0,0
C=CCn1c(Sc2ccc(C(N)=O)cc2[N+](=O)[O-])nnc1C1CCCCC1,0,0,0,0
O=C(COC(=O)c1cc(O)[nH]c(=O)c1)Nc1cc(C(F)(F)F)ccc1Cl,0,0,0,0
COCCCNC(=O)c1ccc(C)c(Cl)c1,0,0,0,0
COC(=O)c1cc2sccc2n1CC(=O)Cc1ccc(OC)cc1OC,0,50,0,0
COc1ccc(/C=C2\S/C(=N\N=C\c3ccc(OC)c(OC)c3)NC2=O)cc1OC,0,0,0,0
COCCCNC(=O)Cc1cn(C)c2ccccc12,0,0,0,0
COCCOC(=O)c1[nH]c2c(c1C)C(=O)CC(c1cc(OC)ccc1OC)C2 (configuration not stated),0,44,0,0
COC(=O)c1ccc(NC(=O)CSc2nnc3ccccn23)cc1,0,0,0,0
Cc1[nH]c2ccc(F)cc2c1CCNS(=O)(=O)c1cc([N+](=O)[O-])ccc1Cl,0,61,0,0

# Compound activity: PubChem, The Scripps Research Institute Molecular Screening Center
